According to a collection of fitness landscapes (doi:10.1126/science.1257360):
Over roughly 140,000 sequences, “enrichment ratio after two sorts for PhoP signalling” has its median near 0; the highest 2% begin near 11. Only a selection was taken, and the highest values are over-represented in it overall.

B1: PhoQ; a variant is named by its letters at X, in order, P23837 (parent)
chain: MKKLLRLFFPLSLRVRFLLATAAVVLVLSLAYGMVALIGYSVSFDKTTFRLLRGESNLFYTLAKWENNKLHVELPENIDKQSPTMTLIYDENGQLLWAQRDVPWLMKMIQPDWLKSNGFHEIEADVNDTSLLLSGDHSIQQQLQEVREDDDDAEMTHSVAVNVYPATSRMPKLTIVVVDTIPVELKSSYMVWSWFIYVLSANLLLVIPLLWVAAWWSLRPIEALAKEVRELEEHNRELLNPATTRELTSLVRNLNRLLKSERERYDKYRTTLTDLTHSLKTPLXXLQXXLRSLRSEKMSVSDAEPVMLEQISRISQQIGYYLHRASMRGGTLLSRELHPVAPLLDNLTSALNKVYQRKGVNISLDISPEISFVGEQNDFVEVMGNVLDNACKYCLEFVEISARQTDEHLYIVVEDDGPGIPLSKREVIFDRGQRVDTLRPGQGVGLAVAREITEQYEGKIVAGESMLGGARMEVIFGRQHSAPKDE

Variants of: B1
Assay: enrichment ratio after two sorts for PhoP signalling (ratio (wild type AVST 3.29)); higher = more functional
Conditions: with PhoP (E. coli)

Variant	enrichment ratio
WHNW	≤ 0.25
WMSA	≤ 0.25
HCSR	≤ 0.25
TYDS	≤ 0.25
MLEL	≤ 0.25
MVPY	≤ 0.25
MVPA	≤ 0.25
MVYI	≤ 0.25
MVHV	≤ 0.25
GVAN	≤ 0.25
MVIV	≤ 0.25
MVAV	11.4
MVYK	17.6
MVWN	13.3
MVNL	≤ 0.25
MVAN	15.8
MVYD	≤ 0.25
GDLC	1.96
LWEG	≤ 0.25
RTKT	≤ 0.25
QLML	≤ 0.25
KICA	≤ 0.25
LLMY	≤ 0.25
FMIW	≤ 0.25

Variant	enrichment ratio
YMVF	≤ 0.25
NLLC	≤ 0.25
MVTG	≤ 0.25
MVAG	12.7
MVMG	1.65
LDKC	≤ 0.25
PPTY	≤ 0.25
TEYH	20.6
HPGH	≤ 0.25
TEGP	≤ 0.25
TEIH	11.4
VEIH	≤ 0.25
TEGH	18.1
TETH	10.3
HPYH	≤ 0.25
TESH	32.2
NESH	≤ 0.25
TEES	≤ 0.25
QEIH	≤ 0.25
DYRT	≤ 0.25
NIFH	≤ 0.25
YEYG	≤ 0.25
NSAM	≤ 0.25
TSWM	16.2

Variant	enrichment ratio
KSWM	≤ 0.25
MMTM	10.9
TSTM	25.6
TSGM	19.2
MMWM	≤ 0.25
MMGM	1.99
NVTM	≤ 0.25
KSAM	≤ 0.25
KSGM	≤ 0.25
TSAM	13.8
HFPI	≤ 0.25
TFKM	≤ 0.25
INVC	≤ 0.25
KVGI	≤ 0.25
GLDQ	≤ 0.25
DESQ	≤ 0.25
RFAC	≤ 0.25
SQGF	0.381
SRGF	0.392
STGF	11.4
STHF	≤ 0.25
KYGF	≤ 0.25
KYMF	≤ 0.25
STMF	11.1

Variant	enrichment ratio
SEMF	20.6
SEGF	12.8
MQAN	2.41
VFHF	≤ 0.25
QYTY	≤ 0.25
GGWG	≤ 0.25
IALA	≤ 0.25
AVFF	≤ 0.25
YVCH	0.383
GERH	≤ 0.25
DKRH	≤ 0.25
GTLM	14.5
HILM	≤ 0.25
GMLM	1.25
GYLM	≤ 0.25
SRLM	8.53
SLLM	6.84
LTLM	2.03
SNLM	12
SFLM	4.5
GALM	12.1
SILM	0.906
SELM	15.6
SPGC	≤ 0.25

Variant	enrichment ratio
GWTC	≤ 0.25
WFGV	≤ 0.25
IFGQ	≤ 0.25
VSCI	7.51
VLVC	≤ 0.25
SCAA	5.68
PIFW	1.39
LQRE	≤ 0.25
NQHW	≤ 0.25
IILM	0.265
ATLM	21.4
QCLM	≤ 0.25
VCLM	4.34
KQLM	≤ 0.25
SALM	12.7
YTLM	9.3
ITLM	8.61
TTLM	16.5
GCLM	16.5
YLIN	≤ 0.25
MTRF	≤ 0.25
FHGK	≤ 0.25
PTLY	≤ 0.25
EFRH	≤ 0.25

Variant	enrichment ratio
APYT	≤ 0.25
YSRL	≤ 0.25
LVSS	≤ 0.25
DSTR	≤ 0.25
IRCW	≤ 0.25
TYHN	≤ 0.25
GEDL	≤ 0.25
GILM	15.7
GIPM	≤ 0.25
MCLM	6.74
MNLM	15.1
GIYR	≤ 0.25
VYLM	≤ 0.25
TNLM	2.74
VFLM	≤ 0.25
LNLM	≤ 0.25
VNLM	22.6
GNLM	17.5
GFLM	2.69
AYGP	≤ 0.25
WTPP	≤ 0.25
ECHD	≤ 0.25
DMYC	≤ 0.25
TAWF	5.36

Variant	enrichment ratio
GYWP	≤ 0.25
GPLY	≤ 0.25
MTLM	13.8
GKLM	12.5
MPLM	≤ 0.25
MNCK	≤ 0.25
MNIM	12.3
GKVM	≤ 0.25
MMLM	≤ 0.25
STLM	11.2
SPLM	≤ 0.25
MNPM	≤ 0.25
GKLA	≤ 0.25
WSKW	≤ 0.25
HRWY	≤ 0.25
RRQK	≤ 0.25
PAKQ	≤ 0.25
VEYL	≤ 0.25
MFKL	≤ 0.25
KGPS	≤ 0.25
KVQA	≤ 0.25
KAMF	≤ 0.25
SMTV	11.4
SMDV	≤ 0.25

Variant	enrichment ratio
NAMF	≤ 0.25
SDTV	13.5
SVDV	≤ 0.25
KFTV	≤ 0.25
SAMF	14.8
KITV	≤ 0.25
SRTV	≤ 0.25
SVTV	11.3
SYTV	0.308
YFHI	≤ 0.25
TFLR	0.372
GGFA	≤ 0.25
GQMI	≤ 0.25
LTAP	≤ 0.25
RPSV	≤ 0.25
WEGK	≤ 0.25
QYAI	≤ 0.25
KSTV	≤ 0.25
TKTV	20
NETV	8.86
QETV	≤ 0.25
SQMD	17.4
AKTV	5.31
TETV	17.9

Variant	enrichment ratio
SQGD	≤ 0.25
SITV	11.8
STMD	9.32
SPTV	≤ 0.25
KYTV	≤ 0.25
RQLF	≤ 0.25
MHPM	≤ 0.25
IVSV	≤ 0.25
LDYS	≤ 0.25
PIMI	≤ 0.25
YPRI	≤ 0.25
KIFY	≤ 0.25
WIAV	≤ 0.25
SETV	14.9
NVTV	≤ 0.25
TSTV	26.5
SLTV	10.4
MMTV	≤ 0.25
YTIV	0.385
SIAV	12.2
KYAV	≤ 0.25
STIV	11.9
STIS	8.13
SSTV	10.5

Variant	enrichment ratio
GKTV	≤ 0.25
KFQS	≤ 0.25
SNDT	≤ 0.25
RWGI	≤ 0.25
EKED	≤ 0.25
VMLL	≤ 0.25
GWEH	≤ 0.25
NLWG	≤ 0.25
DHDD	≤ 0.25
KRSK	≤ 0.25
APEA	≤ 0.25
HQMW	≤ 0.25
SAQV	0.569
SAFA	≤ 0.25
SIMV	13.6
SWMV	≤ 0.25
SPMV	≤ 0.25
KYMV	≤ 0.25
SAMA	12.3
SAPV	5.29
KAMA	≤ 0.25
SAMV	14.1
STMV	12.8
SIWV	≤ 0.25

Variant	enrichment ratio
ILLG	≤ 0.25
KTTK	≤ 0.25
TRRW	≤ 0.25
QYNE	≤ 0.25
MVYP	≤ 0.25
NQPT	≤ 0.25
QHTM	≤ 0.25
YDVW	≤ 0.25
KTCA	≤ 0.25
PMGE	≤ 0.25
KQMV	≤ 0.25
SQMV	22.1
SQMW	≤ 0.25
YHTC	≤ 0.25
AIWH	≤ 0.25
AHIH	≤ 0.25
AEFH	1.2
AEWS	8.72
AECC	16.3
AWCH	≤ 0.25
AECH	16.5
ADCC	4.94
AECF	2.16
AEWH	22.3

Variant	enrichment ratio
AIIH	2.68
AEIH	60.7
MYMC	≤ 0.25
KQLY	≤ 0.25
MMRL	≤ 0.25
RHKQ	≤ 0.25
HNLQ	≤ 0.25
IHWA	≤ 0.25
AEQH	≤ 0.25
AEMH	36.8
AEYH	≤ 0.25
AEKH	≤ 0.25
AEGH	12.9
AEGP	≤ 0.25
EVPD	≤ 0.25
EPIP	≤ 0.25
PGMG	≤ 0.25
DEEV	≤ 0.25
QPMV	≤ 0.25
TGEV	26.6
YTMV	12.2
NGMS	≤ 0.25
YYMV	≤ 0.25
TGMS	12.8

Variant	enrichment ratio
TGMG	17.2
NGMG	≤ 0.25
GGMS	1.56
GGEV	≤ 0.25
PEIA	≤ 0.25
HVSH	≤ 0.25
FEHR	≤ 0.25
ENVM	≤ 0.25
LMNE	≤ 0.25
WNVD	≤ 0.25
RCTL	≤ 0.25
NGMD	≤ 0.25
TGMV	12.7
GGMV	5
NGMV	14
RGMV	≤ 0.25
ICIV	≤ 0.25
ICMW	≤ 0.25
ICMV	13.2
NGIV	≤ 0.25
